# Reference: PubChem BioAssay AID1578 (Sanford-Burnham Center for Chemical Genomics, 2009)
# Values joined by “and” are separate entries in the source; they are usually repeats but may differ in a detail not shown here. Equal entries are not always repeated. Among all 290,000 compounds or so, about 3,000 (1%) were called active. Only a selection was taken, and actives are over-represented in it overall. A number with no mark means an inactive call. Rule as the data show it: active = inhibition mostly above about 36% (no sharp cut-off); inactive = mostly below about 34%.
# Test: inhibition of NOD1-driven NF-kB reporter – cell-based, luminescence, uHTS, primary screen (AID 1578);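 also: HEK-293T reporter cells stimulated with the NOD1 agonist gamma-tri-DAP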
# Conditions: NOD1-driven NF-kB luciferase reporter cells, at 4 µM, active compounds read high
row,SMILES,inhibition
1,O=C(c1cccs1)c1no[n+]([O-])c1C(=O)c1cccs1,98.1% (active)
2,CC(=O)c1ccc(-n2cc(-c3ccc(C(C)(C)C)cc3)[n+]3c2SCCC3)cc1,5.2%
3,CSCC[C@H](N)C(=O)NCC1CCC(C(=O)Nc2ccc3c(c2)OCO3)CC1 (some centres not stated),-1.6%
4,CSC1=C(C#N)C(c2ccccc2Cl)C(C(=O)c2cccs2)C(O)(C(F)(F)F)N1 (configuration not stated),-8.1%
5,O=C(c1ccco1)N1CCN(C(=O)c2cc3c(s2)-c2ccccc2OC3)CC1,-13%
6,CCC(=O)c1ccc(SC(=O)N(C)C)cc1O,-4.8%
7,CCOC(=O)CSC1=NN2CCS(=O)(=O)N=C2S1,-12.9%
8,CCN1C(=O)/C(=c2\o/c(=C3\C=Cc4ccccc4N3CC)c(=O)n2CC)SC1=S,4.4%
9,O=C(NCC(Cl)c1ccc2ccccc2c1)c1c(F)cccc1F (configuration not stated),31.2% (active)
10,Fc1ccc2nc(Nc3nc4c(F)cc(F)cc4s3)sc2c1,2.7%
11,Cc1ccc(/C=N/Nc2cccc(C(=O)O)c2)s1,4.1%
12,OCCCCCNc1ncnc2ccccc12,45.8% (active)
13,CC(=O)Nc1cccc(C(=O)/C=C/c2ccc(C)cc2)c1,34.7%
14,CS(=O)(=O)N(CC(=O)Nc1cccnc1)c1ccc2c(c1)OCCO2,-12.2%
15,O=C1[C@H]2[C@@H](c3ccc(F)cc3)N3C(=O)N(c4cccc(Br)c4)C(=O)[C@@]3(Cc3ccc(Cl)cc3)[C@H]2C(=O)N1C1CCCCC1,-14.3%
16,CN(CC(=O)Nc1ccc(Cl)c(C(F)(F)F)c1)C(=O)CC1Sc2ccccc2NC1=O (configuration not stated),-18.8%
17,Cc1[nH]n(C(N)=S)c(=O)c1N=Nc1ccc(Br)cc1,-21.9%
18,CC(C)(C)C1=NN(c2ccc([N+](=O)[O-])cc2)C(c2ccccc2)C1 (configuration not stated),-37.3%
19,CC(C)(C)S(=O)(=O)/C(C#N)=C/c1sccc1C1OCCO1,-9.6%
20,CC1(C)SC(=S)N(/N=C/c2ccccc2O)C1N(O)C(=O)Nc1ccccc1 (configuration not stated),-1.1%
21,O=C(Nc1cc(-c2ccccc2)[nH]n1)c1ccc(Cl)cc1,4.7% and -2.2%
22,Cc1cc(C)nc(SCc2nnc(SCC(=O)Nc3c(C)cccc3C)o2)n1,-14%
23,Cc1nnsc1NC(=O)OCc1ccc(C(C)(C)C)cc1,58.9%
24,O=C(NCC1CC1)NC(=O)c1c(F)cccc1Cl,-15.8%
25,CCOC1(OCC)C(c2ccc(Cl)cc2)C(C#N)(C#N)C1(OCC)OCC (configuration not stated),-5.8%
26,O=C(COc1ccc(Cl)cc1Cl)NC(=S)N1CCCc2ccccc21,28.6%

row,SMILES,inhibition
1,CCOc1ccc(N2C(=O)CC(/C=C3/N(C)c4ccccc4C3(C)C)C2=O)cc1 (configuration not stated),-9.6%
2,O=C(O)/C(=C\c1ccccc1OC(F)F)Sc1nnc(-c2ccc(F)cc2)o1,32.5% (active)
3,CCCCCCc1cc2cc(C(=O)Nc3ccc(OC)cc3)c(=O)oc2cc1O,-7.5%
4,CCOC(=O)CNC(=O)CSc1nnc(NC(=O)c2ccc(C)cc2)s1,44.8% (active)
5,Nc1cc(-c2cccc(Br)c2)nn1Cc1ccccc1,-9.7%
6,CN(C)S(=O)(=O)Oc1ccc(C(=O)Nc2cccc(Cl)c2)cc1,-35.9%
7,COC(=O)C1C2C=CC3(CN(CCc4ccccc4)C(=O)C13)O2 (configuration not stated),-14.5%
8,CC(C)OC(=O)CSc1nc2c(cc1C#N)CCCCC2,111% (active)
9,Cc1ccc2c(Cl)cc(Cl)c(OCC(=O)NC(=O)NCc3ccco3)c2n1,-16.8%
10,CCOc1ccc2c(c1)OC(c1ccc(OC)cc1)(C(F)(F)F)NC2=O (configuration not stated),-30.6%
11,COc1ccc(OC)c(NC(=O)CSc2nncc3ccc(OC)c(OC)c23)c1,1%
12,Cc1ccc(S(=O)(=O)n2cc(-c3ccccc3)c(N)n2)cc1,-4.9%
13,O=c1cc(C(F)(F)F)[nH]c2c(C(F)(F)F)cccc12,72.8% (active)
14,Cn1c(=S)[nH]c2[nH]c(=O)cnc2c1=O,-2.8%
15,O=C(c1ccc(N2CCN(S(=O)(=O)c3ccccc3)CC2)c([N+](=O)[O-])c1)N1CCOCC1,-3.7%
16,CC(=O)c1ccccc1N(C(=O)c1ccco1)C(C(=O)NC1CCCC1)c1ccc(C)cc1 (configuration not stated),-11.2%
17,COc1ccc(/C=C/c2c(-c3ccc(OC)cc3)oc3ccc(-c4ccc(OC)cc4)cc23)cc1,-16.5%
18,CCOC(=O)c1sc(NC(=O)c2cccc(S(=O)(=O)N3CCc4ccccc43)c2)c(C#N)c1C,79.7% (active)
19,O=C(Oc1cccc2cccnc12)c1cccc([N+](=O)[O-])c1,-8.5%
20,CS(=O)(=O)c1ccc(Cl)c(NC(=O)CCl)c1,43.3% (active)
21,O=S(=O)(Nc1nnc(C(F)(F)F)s1)c1ccc(Cl)cc1,-6.4%
22,CCN(CC)C(=O)c1ccc(-c2nnc(Nc3ccc(O)cc3)c3ccccc23)cc1,43%
23,COc1cc(/C=C2\SC(=S)NC2=O)ccc1OS(=O)(=O)c1ccccc1,4.1%
24,CCc1nc(C)cn1S(=O)(=O)c1ccc(Br)cc1,-17.6%
25,O=C(CN1C(=O)/C(=C/c2ccccc2F)Sc2ccccc21)NCc1cccnc1,59.2% (active)
26,Cn1nccc1C(=O)N1CCN(c2cccc(C(F)(F)F)c2)CC1,-2.5%

row,SMILES,inhibition
1,CCOC(=O)c1cc2c(ccn2C)n1CC(=O)N1C(C)CCCC1C (configuration not stated),5.8%
2,Cc1cccn2c(=O)c(C=Nc3c(C)n(C)n(-c4ccccc4)c3=O)c(N3CCCC3)nc12,-3.8%
3,COc1ccc2cc(C#N)c(N3CCOCC3)nc2c1,2.7%
4,CC1CC(=S)Nc2ccccc2N1Cc1ccccc1 (configuration not stated),-2.8%
5,C#Cc1ccc([C@H]2C=C(C(=O)N3CCN(Cc4ccc5c(c4)OCO5)CC3)O[C@@H](OCc3ccc(CO)cc3)C2)cc1,1.8%
6,O=C1OCCC1Sc1nnc(-c2ccccc2)o1 (configuration not stated),0.8%
7,COc1ccccc1N1CCN(/N=C/c2cc(Br)ccc2F)CC1,-42.6%
8,Nc1ccc2c3c(cccc13)C(=O)N(c1ccccc1)C2=O,-19.1%
9,CCOC(=O)C(=Cc1ccc(-n2ccnc2)cc1)C(=O)OCC,45.8% (active)
10,NC(=O)NC(=O)CSc1ccccc1,-37.5%
11,COCCn1c(C)cc(C(=O)COC(=O)c2ccccc2Br)c1C,67.9% (active)
12,CCn1c(O)c(N=NC(=O)c2cccs2)c2ccccc21,-38.2%
13,COc1ccc(C(=O)OC(COc2ccccc2)Cn2ccnc2)cc1 (configuration not stated),2.7%
14,CCOC(=O)c1c(-c2ccccc2)csc1NC(=O)C(C)NCc1ccco1 (configuration not stated),1.6%
15,CCOC(=O)c1[nH]c2ccccc2c1NC(C)=O,2.4%
16,COc1ccc(C2=NN(c3ccccc3)C(c3cccs3)C2)cc1 (configuration not stated),46.8% (active)
17,COc1ccc2nccnc2c1[N+](=O)[O-],-0.6%
18,CC(C)COP(=O)(c1ccc(N(C)C)cc1)C(O)c1ccc(N(C)C)cc1 (configuration not stated),2.4%
19,Oc1ccc(C[C@@H]2CNC(=S)N2CCCCC2CCCCC2)cc1,-30.3%
20,FC(F)(F)c1ccccc1NC(=S)NN1CCOCC1,-11.5%
21,CC(C)(C)C1CCC(=NNC(=S)Nc2cccnc2)CC1 (configuration not stated),-17.4%
22,O=C(NC1=NCCS1)c1cc(-c2cccc(Br)c2)nc2ccccc12,-10.6%
23,O=S(=O)(NC1CCCC1)c1ccc(Br)s1,-14%
24,CCN(CC)S(=O)(=O)c1ccc2c(c1)[nH]c(=S)n2CC,-41.3%
25,Cc1ccccc1NC(=O)c1ccccc1-c1ccccc1,-24.9%
26,COc1ccc(-n2c(SCC(=O)Nc3cccc(C(=O)O)c3)nnc2-c2ccco2)cc1,-20.2%

row,SMILES,inhibition
1,O=C(N/N=C/c1c(F)cccc1Cl)C1CC1,-15.7%
2,O=C(C1=NN[C@@H]2C(=O)N(c3ccccc3C(F)(F)F)C(=O)[C@H]12)c1ccc2ccccc2n1,-11.3%
3,Nc1ccc(S(=O)(=O)Nc2nc3ccccc3o2)cc1,-21.3%
4,O=C(c1ccccc1)N1CCC(c2nc(-c3ccc(S(=O)(=O)N4CCOCC4)cc3)no2)CC1,18.2%
5,COc1ccc(C(=O)/C=C/C(=O)N(CC(=O)NC2CCCCC2)Cc2cccs2)c(O)c1,36.2%
6,O=C(O)CN1C(=O)CSc2ccccc21,14.5%
7,CCOC(=O)N1CCC(Nc2c(Nc3cccc(CC)c3)c(=O)c2=O)CC1,18.1%
8,O=C(Nc1nncs1)C1COc2ccccc2O1 (configuration not stated),-18.9%
9,CC(C)Cc1ccc(CN2CCC(n3nccc3NC(=O)C3CCCC3)CC2)cc1,-7.7%
10,Cn1cc2ccc([N+](=O)[O-])cc2n1,-6.5%
11,Cc1cccc(C)c1NC(=O)COn1nnc2ccc(C(F)(F)F)cc21,-17.2%
12,CCCCN(C)C(=O)C1CCC(CNS(=O)(=O)c2ccc3c(c2)CC(C)N3C(C)=O)CC1 (configuration not stated),-1.6%
13,COc1ccc(CC(=O)Nc2ccc(OC)nc2)cc1,-29.9%
14,Cc1[nH]c(-c2ccc(F)cc2)cc1C(=O)N1CCN(c2ccccc2)CC1,-4.4%
15,CCOC(=O)Cc1ccc(NC(=O)c2ccc(C(C)(C)C)cc2)cc1,69.9% (active)
16,CN(Cc1c(C(=O)N(C)Cc2ccccc2)nc2ccccn12)CC1Cc2ccccc2O1 (configuration not stated),64.7% (active)
17,O=C(CSCC(=O)Nc1ccccc1)N/N=C/c1c(O)ccc2ccccc12,86.4% (active)
18,CC(Oc1ccc(Cl)cc1Cl)C(=O)NC(=S)N1CCc2ccccc21 (configuration not stated),102% (active)
19,C/C(=N\NC(=O)c1ccncc1)c1ccc(NC(=O)c2ccc(Cl)cc2)cc1,7%
20,N=C1C(c2nc3ccccc3s2)=C(O)CN1NC(=O)c1ccc([N+](=O)[O-])cc1,102% (active)
21,Cc1cc(C(F)(F)F)c(C#N)c(SCC(=O)Nc2nc3ccccc3s2)n1,-5.2%
22,CCOc1ccc(N/C(N)=N/c2nc(C)cc(C)n2)cc1,-34.6%
23,CCCCCCc1cc2cc(C(=O)Nc3cccc(OC)c3)c(=O)oc2cc1O,59.9%
24,Clc1ccccc1N1CCN(c2ncnc3nc[nH]c23)CC1,-13.5%
